Experimental data from ChEMBL document CHEMBL3988442, “University of Dundee, Small-Polar-MMV Screening Library” (2021).
For some of these results: Potency and affinity values are given separately.

Assays:
Set-up in all cases: scale not given: direction of the effect not stated beside the values
[1] = biological target: Protein translocase subunit SecA (Escherichia coli (strain K12)) (UniProt P10408); experiment: Assay to Identify E. coli SecA ATPase Inhibitors; type: functional; conditions: 30 µM
Chain of Protein translocase subunit SecA (Escherichia coli (strain K12)) (P10408 whole entry): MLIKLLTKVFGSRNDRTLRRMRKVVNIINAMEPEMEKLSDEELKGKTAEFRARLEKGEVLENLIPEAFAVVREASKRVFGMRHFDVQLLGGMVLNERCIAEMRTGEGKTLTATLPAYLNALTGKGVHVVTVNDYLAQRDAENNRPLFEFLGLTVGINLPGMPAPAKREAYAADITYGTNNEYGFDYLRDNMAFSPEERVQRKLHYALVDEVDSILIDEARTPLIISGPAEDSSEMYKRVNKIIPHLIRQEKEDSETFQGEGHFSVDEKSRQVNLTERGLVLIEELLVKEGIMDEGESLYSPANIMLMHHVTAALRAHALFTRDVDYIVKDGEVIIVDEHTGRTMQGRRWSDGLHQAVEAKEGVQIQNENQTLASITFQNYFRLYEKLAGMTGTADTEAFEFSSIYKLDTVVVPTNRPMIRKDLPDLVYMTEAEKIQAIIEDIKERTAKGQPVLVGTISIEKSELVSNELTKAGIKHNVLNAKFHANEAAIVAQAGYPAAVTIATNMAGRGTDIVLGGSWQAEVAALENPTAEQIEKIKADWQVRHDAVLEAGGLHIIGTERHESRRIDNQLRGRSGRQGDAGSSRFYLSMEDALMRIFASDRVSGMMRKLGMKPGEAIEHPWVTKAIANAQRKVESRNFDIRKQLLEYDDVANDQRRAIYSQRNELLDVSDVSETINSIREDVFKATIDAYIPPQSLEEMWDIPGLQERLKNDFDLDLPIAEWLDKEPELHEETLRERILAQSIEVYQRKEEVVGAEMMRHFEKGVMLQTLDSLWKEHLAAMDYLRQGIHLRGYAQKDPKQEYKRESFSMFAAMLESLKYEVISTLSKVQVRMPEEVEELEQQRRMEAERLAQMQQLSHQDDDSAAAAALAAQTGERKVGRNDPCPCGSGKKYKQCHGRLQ

[2] = biological target: T1, Ubiquitin-activating enzyme e1, putative (Leishmania donovani (strain BPK282A1)) (UniProt E9BSI1); experiment: Leishmania donovani Ubiquitin Activating Enzyme (LdE1); type: functional; conditions: 30 µM
T1 sequence (whole entry): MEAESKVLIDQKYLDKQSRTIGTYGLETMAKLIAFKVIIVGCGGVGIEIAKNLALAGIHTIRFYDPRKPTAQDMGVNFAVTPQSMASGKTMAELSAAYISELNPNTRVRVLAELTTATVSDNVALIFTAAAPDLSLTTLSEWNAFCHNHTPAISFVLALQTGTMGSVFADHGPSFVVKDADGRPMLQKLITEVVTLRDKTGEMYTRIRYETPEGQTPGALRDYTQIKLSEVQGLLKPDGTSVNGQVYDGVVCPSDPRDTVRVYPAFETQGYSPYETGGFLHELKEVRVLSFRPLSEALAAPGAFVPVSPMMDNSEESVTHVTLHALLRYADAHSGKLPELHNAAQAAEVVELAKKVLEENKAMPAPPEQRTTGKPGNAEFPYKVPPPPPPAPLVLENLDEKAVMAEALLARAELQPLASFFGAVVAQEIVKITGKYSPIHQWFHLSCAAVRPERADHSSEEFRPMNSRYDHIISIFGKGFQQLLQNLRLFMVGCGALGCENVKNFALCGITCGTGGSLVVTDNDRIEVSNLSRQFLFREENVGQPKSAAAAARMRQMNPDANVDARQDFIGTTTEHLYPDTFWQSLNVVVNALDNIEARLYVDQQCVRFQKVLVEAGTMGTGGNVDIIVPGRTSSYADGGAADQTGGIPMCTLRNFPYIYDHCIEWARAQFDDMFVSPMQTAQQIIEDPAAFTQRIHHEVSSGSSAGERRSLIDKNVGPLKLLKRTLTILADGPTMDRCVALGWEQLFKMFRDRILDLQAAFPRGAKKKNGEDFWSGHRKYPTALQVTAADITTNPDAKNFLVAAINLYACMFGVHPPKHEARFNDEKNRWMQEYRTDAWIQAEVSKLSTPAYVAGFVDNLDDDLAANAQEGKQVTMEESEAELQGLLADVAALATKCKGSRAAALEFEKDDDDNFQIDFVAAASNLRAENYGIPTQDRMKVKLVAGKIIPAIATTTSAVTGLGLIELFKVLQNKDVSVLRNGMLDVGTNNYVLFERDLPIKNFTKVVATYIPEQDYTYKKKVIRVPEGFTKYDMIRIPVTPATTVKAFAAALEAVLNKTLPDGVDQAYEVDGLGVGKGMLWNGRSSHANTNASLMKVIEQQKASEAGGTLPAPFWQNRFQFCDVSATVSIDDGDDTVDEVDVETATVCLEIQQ

[3] = biological target: AMP-activated protein kinase, AMPK (Homo sapiens) (UniProt P54646+O43741+P54619+Q9UGJ0+Q9Y478+Q13131+Q9UGI9); experiment: AMP-dependent Kinase enzyme assay. An in vitro enzyme assay that detects ADP turnover that is directly proportional to AMPK activity. This uses naive AMPK that is activated during the assay with MK-8722; type: functional; conditions: 30 µM
[4] = biological target: Sialic acid-binding Ig-like lectin 9 (Homo sapiens) (UniProt Q9Y336); experiment: Hs-Siglec9 ALPHAscreen SOP 20170721; conditions: 10 µM
Chain of Sialic acid-binding Ig-like lectin 9 (Homo sapiens) (Q9Y336 whole entry): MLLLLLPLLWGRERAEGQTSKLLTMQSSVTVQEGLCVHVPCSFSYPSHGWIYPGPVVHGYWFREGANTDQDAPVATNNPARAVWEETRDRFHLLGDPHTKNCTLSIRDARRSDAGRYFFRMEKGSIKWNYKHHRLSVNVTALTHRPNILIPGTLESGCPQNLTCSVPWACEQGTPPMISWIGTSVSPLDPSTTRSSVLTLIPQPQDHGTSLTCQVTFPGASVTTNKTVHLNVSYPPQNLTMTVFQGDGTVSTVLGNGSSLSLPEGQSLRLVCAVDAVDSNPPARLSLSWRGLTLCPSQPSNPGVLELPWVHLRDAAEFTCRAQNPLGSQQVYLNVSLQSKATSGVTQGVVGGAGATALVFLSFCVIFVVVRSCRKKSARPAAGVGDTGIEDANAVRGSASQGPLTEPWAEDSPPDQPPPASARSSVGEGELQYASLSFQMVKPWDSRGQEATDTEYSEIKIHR

[5] = tested on: Trypanosoma cruzi; experiment: Trypanosoma cruzi phosphomannomutase and mannose-1-phosphate guanylyltransferase assay; type: functional; conditions: 10 µM
[6] = biological target: T2, Arginase-2, mitochondrial (Homo sapiens) (UniProt P78540); experiment: in vitro enzyme assay to detect the production of urea directly proportional to the activity of Arginase II; type: functional; conditions: 33.3 µM; note: in the data most compounds retested in dose-response had high values
T2 sequence (whole entry): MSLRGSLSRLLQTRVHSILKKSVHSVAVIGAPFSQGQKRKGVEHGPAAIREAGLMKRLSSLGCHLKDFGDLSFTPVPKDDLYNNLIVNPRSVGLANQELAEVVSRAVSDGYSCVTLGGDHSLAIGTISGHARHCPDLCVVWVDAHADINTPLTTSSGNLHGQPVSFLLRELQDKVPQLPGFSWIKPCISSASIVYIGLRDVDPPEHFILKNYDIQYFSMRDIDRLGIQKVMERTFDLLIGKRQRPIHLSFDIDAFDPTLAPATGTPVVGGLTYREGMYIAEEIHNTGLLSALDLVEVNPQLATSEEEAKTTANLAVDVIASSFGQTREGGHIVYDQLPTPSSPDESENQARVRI

[7] = biological target: T3, Proteasome subunit beta (Trypanosoma cruzi) (UniProt O96673); experiment: Trypanosoma cruzi proteasome chymotrypsin-like activity (TcProtChymo) assay.; note: in the data most compounds retested in dose-response had high values; type: functional; conditions: 9.37 µM
T3 sequence (whole entry): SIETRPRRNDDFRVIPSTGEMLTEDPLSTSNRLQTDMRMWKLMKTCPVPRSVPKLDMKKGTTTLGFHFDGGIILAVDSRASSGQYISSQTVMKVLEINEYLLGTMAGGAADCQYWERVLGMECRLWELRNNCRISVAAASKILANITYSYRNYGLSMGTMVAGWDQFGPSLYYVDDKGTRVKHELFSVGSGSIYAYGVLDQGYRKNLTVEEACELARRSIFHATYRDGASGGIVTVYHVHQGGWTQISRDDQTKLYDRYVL

[8] = species on record: Homo sapiens; experiment: To identify inhibition of the IFN signalling (Jak-Stat) pathway via expression of an eGFP reporter gene under the control of an IFN-stimulated response element (ISRE) containing MxA promoter.; type: functional; conditions: 30 µM
[9] = biological target: T4, Tyrosyl-tRNA synthetase, putative (Trypanosoma cruzi (strain CL Brener)) (UniProt Q4DSP6); experiment: Trypanosoma cruzi tyrosyl tRNA synthetase (TcYRS) _High Tyrosine SOP; type: functional; conditions: 30 µM; note: in the data most compounds retested in dose-response had high values
T4 sequence (whole entry): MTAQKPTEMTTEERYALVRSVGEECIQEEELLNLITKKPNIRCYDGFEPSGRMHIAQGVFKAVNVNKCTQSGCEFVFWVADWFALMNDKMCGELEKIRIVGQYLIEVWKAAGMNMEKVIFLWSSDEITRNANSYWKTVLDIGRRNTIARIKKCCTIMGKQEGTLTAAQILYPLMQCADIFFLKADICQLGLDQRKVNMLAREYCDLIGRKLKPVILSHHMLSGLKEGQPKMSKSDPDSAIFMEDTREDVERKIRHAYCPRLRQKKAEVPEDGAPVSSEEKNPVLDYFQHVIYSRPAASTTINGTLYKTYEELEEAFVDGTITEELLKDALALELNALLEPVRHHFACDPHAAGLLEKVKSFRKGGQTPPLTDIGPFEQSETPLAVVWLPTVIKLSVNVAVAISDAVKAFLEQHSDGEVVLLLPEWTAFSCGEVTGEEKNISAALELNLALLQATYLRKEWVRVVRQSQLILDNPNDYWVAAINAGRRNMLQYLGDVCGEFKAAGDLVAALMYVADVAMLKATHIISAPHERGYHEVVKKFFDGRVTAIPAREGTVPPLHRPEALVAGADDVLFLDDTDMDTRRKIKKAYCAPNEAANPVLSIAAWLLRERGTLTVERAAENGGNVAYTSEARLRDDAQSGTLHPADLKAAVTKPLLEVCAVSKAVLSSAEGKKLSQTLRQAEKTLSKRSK

[10] = biological target: T4, Tyrosyl-tRNA synthetase, putative (Trypanosoma cruzi (strain CL Brener)); experiment: Trypanosoma cruzi tyrosyl tRNA synthetase (TcYRS) SOP; type: functional; conditions: 30 µM
[11] = biological target: Chromo domain-containing protein 1 (Saccharomyces cerevisiae (strain ATCC 204508 / S288c) (Baker's yeast)) (UniProt P32657); experiment: ScCHD-1 Enzyme Inhibition Assay; type: functional; conditions: 30 µM; note: in the data most compounds retested in dose-response had high values
Chain of Chromo domain-containing protein 1 (Saccharomyces cerevisiae (strain ATCC 204508 / S288c) (Baker's yeast)) (P32657 whole entry, the tested form may be a part): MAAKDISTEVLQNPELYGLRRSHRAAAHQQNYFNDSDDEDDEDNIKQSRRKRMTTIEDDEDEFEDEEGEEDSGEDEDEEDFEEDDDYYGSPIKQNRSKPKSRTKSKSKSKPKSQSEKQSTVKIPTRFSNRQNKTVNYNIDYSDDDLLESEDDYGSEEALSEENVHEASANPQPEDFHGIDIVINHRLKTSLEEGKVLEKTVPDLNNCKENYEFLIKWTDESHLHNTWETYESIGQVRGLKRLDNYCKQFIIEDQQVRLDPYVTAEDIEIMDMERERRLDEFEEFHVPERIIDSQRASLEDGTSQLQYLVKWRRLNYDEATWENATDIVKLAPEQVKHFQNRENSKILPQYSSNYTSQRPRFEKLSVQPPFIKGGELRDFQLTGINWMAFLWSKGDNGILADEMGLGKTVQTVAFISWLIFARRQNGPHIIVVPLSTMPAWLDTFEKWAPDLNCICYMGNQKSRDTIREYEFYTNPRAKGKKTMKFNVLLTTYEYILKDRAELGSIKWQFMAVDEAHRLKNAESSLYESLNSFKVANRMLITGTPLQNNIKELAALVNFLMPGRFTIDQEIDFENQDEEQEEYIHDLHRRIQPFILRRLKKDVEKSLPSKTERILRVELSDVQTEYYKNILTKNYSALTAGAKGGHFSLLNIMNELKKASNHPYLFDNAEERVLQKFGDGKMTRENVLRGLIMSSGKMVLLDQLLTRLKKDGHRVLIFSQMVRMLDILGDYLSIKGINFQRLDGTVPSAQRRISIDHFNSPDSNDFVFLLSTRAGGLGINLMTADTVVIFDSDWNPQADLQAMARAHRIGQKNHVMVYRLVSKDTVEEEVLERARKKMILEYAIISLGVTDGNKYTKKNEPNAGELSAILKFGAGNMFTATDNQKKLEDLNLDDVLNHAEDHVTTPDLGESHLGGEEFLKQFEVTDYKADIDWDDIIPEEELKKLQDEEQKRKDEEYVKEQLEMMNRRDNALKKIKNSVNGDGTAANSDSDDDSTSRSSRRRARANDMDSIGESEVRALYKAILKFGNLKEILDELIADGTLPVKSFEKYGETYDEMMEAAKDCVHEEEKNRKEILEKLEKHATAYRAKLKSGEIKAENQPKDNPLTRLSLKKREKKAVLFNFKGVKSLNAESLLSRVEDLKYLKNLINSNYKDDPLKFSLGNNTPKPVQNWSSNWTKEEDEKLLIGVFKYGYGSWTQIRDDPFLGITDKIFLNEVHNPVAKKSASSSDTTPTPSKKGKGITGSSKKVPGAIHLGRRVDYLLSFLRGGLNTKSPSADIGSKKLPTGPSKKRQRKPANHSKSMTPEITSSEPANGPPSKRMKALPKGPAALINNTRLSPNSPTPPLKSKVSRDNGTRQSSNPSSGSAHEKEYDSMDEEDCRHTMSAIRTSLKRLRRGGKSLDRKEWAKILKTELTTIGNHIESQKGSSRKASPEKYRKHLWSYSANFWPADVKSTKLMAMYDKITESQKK

Row | SMILES | Percent Effect [1] [%] | Percent Effect [2] [%] | Percent Effect [3] [%] | Percent Effect [4] [%] | Percent Effect [5] [%] | Percent Effect [6] [%] | Percent Effect [7] [%] | Percent Effect [8] [%] | Percent Effect [9] [%] | Percent Effect [10] [%] | Percent Effect [11] [%]
1 | CC(C)c1nnc2ccc(N3CCC(C(=O)Nc4nccs4)CC3)nn12 | -2.74 | 9.33 | 5.47 | 1.19 | 3.54 | -0.528 | 12.6 | 82.9 | 13.8 | 23.1 | -2.21
2 | Cn1nccc1C1CCN(Cc2csc(-c3ncccn3)n2)CC1 | -3.65 | 24.3 | -7.27 | 6.8 | 6.96 | -0.554 | 8.08 | 13.2 | 11.9 | 28.1 | -7.46
3 | Cc1ncsc1CN1C[C@@H]2COC[C@]2(COc2ccc(C#N)cn2)C1 | -3.44 | -5.48 | -1.94 | 1.31 | 7.74 | -3.59 | 2.31 | -1.06 | 1.04 | 3.7 | 2.89
4 | CC(C)NC(=O)N1CC[C@@H]2CN(Cc3cccc(Cl)c3)S(=O)(=O)[C@@H]2CC1 | -0.309 | 8 | 9.12 | -2.2 | -7.34 | -59.3 | 13.5 | 35.6 | 0 | 10 | -7.22
5 | Cc1ncccc1OC1(C(=O)NCCCN2CCOCC2)CCNCC1 | -0.6 | 5.41 | -5.62 | -0.0436 | -5.02 | 1.43 | 11.2 | 11 | 6.88 | 9.76 | -2.8
6 | CO[C@H]1CCN(S(=O)(=O)c2cn(C)cn2)[C@H]1Cc1cnn(C)c1 | -4.55 | 2.67 | 1.72 | 2.33 | -2.51 | -52.9 | 6.15 | 1.21 | -4.17 | -25 | -4.77
7 | COc1ccc(NC(=O)NCC(O)c2ccc(F)cc2F)c(OC)c1 (stereo not given) | 0.46 | 3.8 | 1.85 | -3.56 | -4.41 | 10.5 | 13.2 | 12.5 | 3.12 | 10.1 | -20.4
8 | N#Cc1ccnc(N2CCN(CC(O)c3cccc(F)c3)CC2)c1 (stereo not given) | -4.31 | 2.7 | 0.651 | -0.828 | -3.42 | 3.72 | 2.83 | -1.26 | 5.38 | 11.1 | -2.53
9 | Cc1noc([C@H]2CC[C@@H]3[C@@H](CCN3S(C)(=O)=O)O2)n1 | -6.38 | 2.7 | 1.84 | -1.29 | 0.977 | 3.75 | 6.17 | -5.62 | 7.92 | 11 | -2.42
10 | Cc1cnn(CC2CCCCN2Cc2noc(C3CC3)n2)c1 (stereo not given) | -2.92 | 5.26 | 2.62 | 2.92 | 0 | 1.53 | 9.86 | 14.8 | 7.35 | 9.76 | -5.92
11 | CCc1nc(CN2CCCC(N(C)Cc3cnc(C)s3)C2)no1 (stereo not given) | -0.97 | -5.48 | -1.7 | 3.08 | 0.979 | 0.455 | 18.8 | -15.8 | 2.15 | 0 | -0.829
12 | CCc1nc(CN2CCCN(Cc3cnn(C)c3)CC2)no1 | 2.29 | 5.48 | -1.06 | 0.0732 | -2.35 | 0 | 17.2 | 3.79 | 4.3 | 12.5 | -13.7
13 | COc1c(CNCCNC(=O)c2ccc(C)cc2)c(C)nn1C | -5.75 | 13.5 | -5.83 | 19.1 | 6.96 | -2.4 | 5.57 | -9.3 | 7.92 | 28.1 | -7.35
14 | CC(Cc1ccco1)NC(=O)Nc1cnn(CC(N)=O)c1 (stereo not given) | 1.02 | 6.33 | 5.31 | 0.769 | -6.67 | 2.8 | 11 | 9.49 | 4.17 | 7.59 | -2.83
15 | Cc1cn2c(n1)CCC(NC(=O)CCn1ccnn1)C2 (stereo not given) | -3.55 | 5.26 | -3.01 | -3.07 | -3.08 | 3.24 | 5.33 | -2.68 | 2.46 | 6.17 | 3
16 | COc1ncccc1C(=O)NCC(C)Oc1cccnc1 (stereo not given) | -3.65 | 5.41 | 1.52 | 2.58 | 0.386 | 1.91 | 4.83 | -3.73 | 6.88 | 12.2 | -3.26
17 | COCCOc1ccc(NC(=O)N(C)Cc2ccsc2)cn1 | 1.05 | 17.7 | -9.72 | -8.23 | -9.35 | 2.28 | 7.94 | 12.9 | 2.46 | 13.9 | -6.06
18 | CCCNC(=O)CNC(=O)CCc1ccccc1Br | 0.865 | 6.94 | -6.34 | -5.04 | 1.85 | 13.7 | 18.1 | -8.19 | 2.1 | 7.69 | -2.27
19 | O=C(NCc1ccccn1)c1nnn(-c2ccc(Br)cc2)n1 | -3.5 | 18.2 | -2.49 | -2.46 | 1.68 | -5.81 | 13.2 | 16.1 | 5.29 | 11.5 | -12.6
20 | CC[C@@H]1N(CC2CC2)CCC[C@]12CCC(=O)N2CCOC | -3.03 | 8 | 5.19 | 4.35 | 0.772 | -53.9 | 5.47 | -8.94 | 5.21 | 0 | -4.58
